Laboratory results taken from PubChem BioAssay AID1159580 (chemical genetic matrix, 2015).
Several values for one entry are separate records, joined by “and”; a condition that tells them apart may be missing. Equal values may be shown once. About 2,000 (36%) of roughly 5,500 compounds were called active. Inconclusive results (about 18%) are left out. No stated cut-off is given here; in the data, active means normalized growth mostly below about 0.91 (no sharp cut-off); inconclusive means no clear call, values can overlap the other calls; inactive means mostly above about 0.92. This is one part of the list. A structure can be active in one record and inactive in another.

Experiment: chemical genetic growth profiling, strain panel (AID 1159580);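 further: tested at 20 µM; growth read once vehicle control cultures reached saturation at 30 °C; 1 = growth at the plate median or of vehicle wells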
Settings: S. cerevisiae deletion strains, growth OD

Measured: normalized growth

O=c1[nH]cc(F)c(=O)[nH]1
inactive: locus YAL040C, strain CLN3, stronger effect = lower value 1.05 | locus YBR171W, strain sec66, stronger effect = lower value 1.09 | locus YBR229C, strain ROT2, stronger effect = lower value 1.01 | locus YDL005C, strain med2, stronger effect = lower value 0.977 | locus YDL074C, strain BRE1, stronger effect = lower value 0.847 | locus YDL101C, strain DUN1, stronger effect = lower value 0.955 | locus YDL185W, strain tfp1, stronger effect = lower value 1 | locus YER002W, strain NOP16, stronger effect = lower value 1.04 | locus YER110C, stronger effect = lower value 1.01 | locus YER155C, strain BEM2, stronger effect = lower value 1.01 | locus YGL167C, strain pmr1, stronger effect = lower value 1.03 | locus YGL240W, strain doc1, stronger effect = lower value 0.901 | locus YGR229C, strain SMI1, stronger effect = lower value 0.948 | locus YHR013C, strain ard1, stronger effect = lower value 0.846 | locus YHR094C, strain hxt1, stronger effect = lower value 0.944 | locus YIL073C, strain SPO22, stronger effect = lower value 0.762 | locus YJL134W, strain LCB3, stronger effect = lower value 1.04 | locus YJL168C, strain set2, stronger effect = lower value 1.02
0.957 (inactive) and 0.85 (active): locus YDR150W, strain NUM1, stronger effect = lower value
active: locus YAL021C, strain ccr4, stronger effect = lower value 0.841 | locus YAL026C, strain drs2, stronger effect = lower value 0.445 | locus YAL030W, strain snc1, stronger effect = lower value 0.642 | locus YBL061C, strain skt5, stronger effect = lower value 0.689 | locus YBR009C, strain hhf1, stronger effect = lower value 0.458 | locus YBR021W, strain FUR4, stronger effect = lower value 0.81 | locus YBR023C, strain chs3, stronger effect = lower value 0.678 | locus YBR231C, strain swc5, stronger effect = lower value 0.639 | locus YBR279W, strain paf1, stronger effect = lower value 0.555 | locus YCL011C, strain gbp2, stronger effect = lower value 0.509 | locus YCL016C, strain dcc1, stronger effect = lower value 0.586 | locus YCL029C, strain bik1, stronger effect = lower value 0.717 | locus YCL061C, strain MRC1, stronger effect = lower value 0.702 | locus YCL069W, strain vba3, stronger effect = lower value 0.484 | locus YCR088W, strain abp1, stronger effect = lower value 0.651 | locus YDL035C, strain GPR1, stronger effect = lower value 0.591 | locus YDL040C, strain nat1, stronger effect = lower value 0.869 | locus YDL192W, strain arf1, stronger effect = lower value 0.715 | locus YDR001C, strain nth1, stronger effect = lower value 0.747 | locus YDR069C, strain doa4, stronger effect = lower value 0.636 | locus YDR101C, strain arx1, stronger effect = lower value 0.64 | locus YDR137W, strain rgp1, stronger effect = lower value 0.629 | locus YDR159W, strain sac3, stronger effect = lower value 1.3 [resistant] | locus YDR162C, strain NBP2, stronger effect = lower value 0.693 | locus YDR195W, strain ref2 0.63 | locus YDR297W, strain sur2, stronger effect = lower value 0.676 | locus YDR318W, strain mcm21, stronger effect = lower value 0.701 | locus YDR334W, strain swr1, stronger effect = lower value 0.741 | locus YDR335W, strain msn5, stronger effect = lower value 0.538 | locus YDR363W, strain ESC2, stronger effect = lower value 0.864 | locus YDR388W, stronger effect = lower value 0.753 | locus YDR392W, strain spt3, stronger effect = lower value 0.476 | locus YDR502C, strain sam2, stronger effect = lower value 0.657 | locus YEL003W, strain gim4, stronger effect = lower value 0.518 | locus YEL037C, strain rad23, stronger effect = lower value 0.539 | locus YEL061C, strain CIN8 (second series), stronger effect = lower value 0.728 | locus YER015W, strain faa2, stronger effect = lower value 0.702 | locus YER016W, strain bim1, stronger effect = lower value 0.629 | locus YER111C, strain swi4, stronger effect = lower value 0.858 | locus YER155C, strain BEM2 (second series), stronger effect = lower value 0.535 | locus YER167W, strain BCK2, stronger effect = lower value 0.795 | locus YFR010W, strain ubp6, stronger effect = lower value 0.598 | locus YGL078C, strain dbp3, stronger effect = lower value 0.571 | locus YGL086W, strain mad1, stronger effect = lower value 0.743 | locus YGL173C, strain kem1, stronger effect = lower value 0.719 | locus YGL227W, strain vid30, stronger effect = lower value 0.856 | locus YGL248W, strain PDE1, stronger effect = lower value 0.71 | locus YGL253W, strain hxk2, stronger effect = lower value 0.328 | locus YGR135W, strain pre9, stronger effect = lower value 0.871 | locus YGR252W, strain gcn5, stronger effect = lower value 0.757 | locus YHR027C, strain rpn1, stronger effect = lower value 0.625 | locus YHR030C, strain SLT2, stronger effect = lower value 0.918 and 0.61 | locus YHR079C, strain IRE1 (second series), stronger effect = lower value 0.665 | locus YHR079C, strain IRE1, stronger effect = lower value 0.553 | locus YHR129C, strain ARP1, stronger effect = lower value 0.896 | locus YHR142W, strain chs7, stronger effect = lower value 0.484 | locus YHR200W, strain rpn10, stronger effect = lower value 0.906 | locus YIL066C, strain RNR3, stronger effect = lower value 0.848 | locus YIL125W, strain kgd1, stronger effect = lower value 0.851 | locus YIR030C, strain dcg1, stronger effect = lower value 0.838 | locus YJL092W, strain hpr5, stronger effect = lower value 0.476 | locus YJL095W, strain BCK1 (second series), stronger effect = lower value 0.689 | locus YJL095W, strain BCK1, stronger effect = lower value 0.661 and 0.616 | locus YJL115W, strain asf1, stronger effect = lower value 0.697 | locus YJL129C, strain trk1, stronger effect = lower value 0.642 | locus YJL154C, strain vps35, stronger effect = lower value 0.756 | locus YJL164C, strain tpk1, stronger effect = lower value 0.463 | locus YJL166W, strain qcr8, stronger effect = lower value 0.577 | locus YJL187C, strain SWE1 (second series), stronger effect = lower value 0.722 | locus YJL187C, strain SWE1, stronger effect = lower value 0.77 | locus YJR043C, strain POL32, stronger effect = lower value 0.669 | locus YJR066W, strain TOR1, stronger effect = lower value 0.532 | locus YJR075W, strain HOC1, stronger effect = lower value 0.835
